Shown are actives, neighbours in structure and some others; about 4.2% of the full set was active somewhere.
hgDAF-12 ag: hgDAF-12 agonism, primary luciferase screen; HEK293 GAL4-hgDAF12 UAS-luciferase reporter, agonist luminescence; normalized to butyrate control; activation, % at 6.8 µM; 370,000 compounds, 1.8% hits; AID 687014;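 active = activation above a cutoff set at the mean of all screened compounds plus 3 SD, cut at about 10% in these data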
hcDAF-12 act: activates DAF-12 receptor from parasite H. contortus. AID 652067. HEK293 hcDAF-12 lit1-tk-luc reporter, luminescence; 0% DMSO, 100% Δ7-dafachronic acid. activation, % at 6.8 µM. 370,000 compounds, 1.4% hits;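 active = activation above the mean of all tested compounds plus 3 SD, cut at about 5.5% in these data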
ssDAF12 agonist: activates DAF-12 receptor from parasite S. stercoralis. HEK293 ssDAF-12/GRIP1 lit1-tk-luc reporter, luminescence; % of 3 µM dafachronic acid response. activation, % at 6.8 µM. 370,000 compounds, 1% hits;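 active = activation above the mean over all tested compounds plus 3 SD, cut at about 0.9% in these data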
DAX1 StAR inh: blocks DAX1 repression of SF-1 activated StAR promoter. HEK293T StAR-luciferase reporter, SF-1/DAX-1 repression relief. inhibition, % at 6.8 µM. 370,000 compounds, 1.1% hits. AID 652010;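 active = inhibition above the mean over all tested compounds plus 3 SD, cut at about 3.6% in these data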;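 also: higher inhibition means more luminescence from relief of DAX-1 repression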
SMARCA2 act: SMARCA2 function activation, primary screen; AID 652017; activation, % at 9.1 µM; 370,000 compounds, 1% hits; MG213 cells, MMTV-luciferase reporter, dexamethasone, overnight; in the data active = activation above about 7.8%
SMARCA2 conf: confirmation of SMARCA2 (BRM) function activators; activation, % at 9.1 µM; shares compounds with SMARCA2 act; MG213 cells, MMTV-luciferase with dexamethasone, luminescence, overnight; MG213 cells expressing E1A, Rb sequestered; DMSO wells 0%, reference activator 100%; 3,500 compounds, 30% hits;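 active = activation above its plate's cutoff, the mean activation of tested wells plus 3 SD, cut at about 7.9% in these data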
VP16 Luc act: activates GAL4-VP16 luciferase, flagging SMARCA2 activator hits; AID 686939; shares compounds with SMARCA2 act; 3,500 compounds, 41% hits; activation, % at 9.1 µM; HEK293 GAL4-VP16 pG5luc reporter, luciferase luminescence; scaled: DMSO wells 0%, SAHA wells 100%;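 active = activation above the solvent-only control well mean plus 3 SD, averaged across control plates, cut at about 5.2% in these data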
Large screens that a line does not name were inactive (follow-up assays come after a bar, where shown); ! = a repeat was not active.

COc1ccc(S(=O)(=O)NC(=O)C2(C)CCN2C(=O)CC2CC2)cc1 (stereo unspecified)	none
NC(=O)C1CCCN(Cc2ccc(Cl)cc2)C1 (stereo unspecified)	SMARCA2 act 8.3 | SMARCA2 conf inactive | VP16 Luc act inactive
CC(=O)Nc1cccc(NC(=O)c2ccc3[nH]c(C)c(C)c3c2)c1	none
Fc1ccccc1CSc1ncn[nH]1	SMARCA2 act 9.0 | SMARCA2 conf inactive | VP16 Luc act inactive
CCOC(=O)C1(Cc2ccccc2)C(=O)Nc2ccccc21 (stereo unspecified)	none
CC(Oc1ccc(Cl)cc1Cl)C(=O)NC(=S)N1CCc2ccccc21 (stereo unspecified)	none
Cc1ccc(CNC[C@@]23CO[C@H](c4ccc(Cl)cc4)N2[C@@H](c2ccc(Cl)cc2)SC3)o1	none
COc1ccc(C(=O)NNc2ccccc2)cc1	SMARCA2 act 10 | SMARCA2 conf inactive | VP16 Luc act inactive
c1cc2ccc3ccc(-n4cnnn4)c4ccc(c1)c2c34	SMARCA2 act 8.7 | SMARCA2 conf inactive | VP16 Luc act inactive
O=C(Nc1ccc2c(c1)OCCO2)N1CCOCC1	SMARCA2 act 9.7 | SMARCA2 conf inactive | VP16 Luc act inactive
COc1ccccc1/C=N\NC(=O)c1cccc(S(=O)(=O)N(C)C)c1	none
COc1ccc2c(c1)CC/C(=C\c1ccc(OC)c(Cn3cccn3)c1)C2=O	none
COc1cc(/C=N/NC(=O)c2cc(-c3c(C)nn(-c4ccccc4)c3C)n[nH]2)ccc1O	SMARCA2 act 12 | SMARCA2 conf 16 | VP16 Luc act 12
COc1cc(C=NNC(=O)CN2CCN(Cc3ccc(C)cc3)CC2)cc(OC)c1O	none
Cc1ccc(C2CC(c3ccco3)n3ncnc3N2)cc1 (stereo unspecified)	none
COC(=O)C(CC(C)C)N(Cc1ccc(Br)cc1)S(=O)(=O)CCl (stereo unspecified)	none
O=C(NC(=S)Nc1ccccn1)c1ccco1	SMARCA2 act 8.8 | SMARCA2 conf 12 | VP16 Luc act 8.6
C/C(=N\N1C(=O)c2ccccc2NC1c1ccccc1)c1ccccc1O (stereo unspecified)	DAX1 StAR inh 3.8, SMARCA2 act 9.9 | SMARCA2 conf inactive | VP16 Luc act 5.7
CC(C)(C)OC(=O)N1CCC(CNC(=O)c2ccccc2)CC1	SMARCA2 act 8.8 | SMARCA2 conf inactive | VP16 Luc act inactive
CCN(C(=O)[C@@H](C)[C@@H](O)c1ccc(C(C)=O)cc1)c1ccccc1	none
Cc1ccc2nc(-c3cccc(Br)c3)c(Cc3ccccc3)n2c1	hcDAF-12 act 8.1, ssDAF12 agonist 1.9, DAX1 StAR inh 4.2, SMARCA2 act 10 | SMARCA2 conf inactive | VP16 Luc act inactive
Cc1ccc(NC(=O)c2ccc([N+](=O)[O-])cc2Cl)nc1	hgDAF-12 ag 11, SMARCA2 act 9.1 | SMARCA2 conf inactive | VP16 Luc act 9.7
COc1ccc(-n2c(C)c(C)c3c(NCCCO)ncnc32)cc1	SMARCA2 act 11 | SMARCA2 conf inactive | VP16 Luc act 5.4
CN(C)CCCNc1cc(C(C)(C)C)nc2c(-c3ccccc3)cnn12	ssDAF12 agonist 1.3, SMARCA2 act 9.3 | SMARCA2 conf inactive | VP16 Luc act 6.7
Clc1ccc(OCc2cn3ccccc3n2)c2ncccc12	none
C=C(C)CSc1nnc(-c2ccc(OC)cc2)n1N	SMARCA2 act 9.5 | SMARCA2 conf inactive | VP16 Luc act inactive
CC[C@H]1/C(=C/c2ccccc2)N2C(=O)C[C@H](c3ccccc3)N=C2N1C	none (no result: DAX1 StAR inh, SMARCA2 act)
Brc1ccc(/C=N/Nc2nc3ccccc3o2)cc1	hgDAF-12 ag 12, hcDAF-12 act 5.9, ssDAF12 agonist 1.9, SMARCA2 act 9.2 | SMARCA2 conf inactive | VP16 Luc act 14
O=C(NNC(=O)[C@@H]1CCCC[C@@H]1C(=O)O)c1cccs1	none
Cc1cc(Br)ccc1OCC(=O)NNC(=O)Cc1ccccc1	SMARCA2 act 8.9 | SMARCA2 conf inactive | VP16 Luc act inactive

Screening results (PubChem BioAssay)
